From PubChem BioAssay (Tox21)
Records with an inconclusive call do not appear. Where a call stands in place of a potency, no number is given. A number with no mark means an inactive call. Active and inactive are the calls of the source. Unless noted, the call rests on the fitted dose curve; in most records, active means well fitted curve in the direction sought with a large enough effect in the repeat runs; inconclusive means weak or mixed curves; inactive means no such curve, though single readings can be large; an effect the other way counts as inactive or inconclusive.

Legend:
[1] = qHTS assay to identify small molecule antagonists of the vitamin D receptor (VDR) signaling pathway - cell viability counter screen (AID 743225); further: nearly all actives have a fitted effect of over 50% in size
Procedure, shortened: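 Compounds were pinned onto VDR-bla HEK 293T cells together with 1-alpha,25-dihydroxyvitamin D3 at 3 nM final. After 16 h at 37C and 5% CO2 plus the reporter readout, cell viability was measured by CellTiter-Glo luminescence (30 min, room temperature).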

[2] = qHTS assay to identify small molecule agonists of the NFkB signaling pathway (AID 1159509; active means well fitted curve in the direction sought with a large enough effect in the signal ratio in the repeat runs, not every such curve was filed as active; the % refers to the signal ratio; further: series mostly up to about 61 µM)
Procedure, shortened: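 Beta-lactamase reporter assay run in quantitative high-throughput format on an NF-kB-responsive ME-180 line, with 5 hr compound treatment and a FRET-based blue/green fluorescence readout.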

[3] = qHTS assay to identify small molecule agonists of the NFkB signaling pathway - cell viability counter screen (AID 1159515; calls by dose curve; further: series mostly up to about 61 µM; nearly all actives have a fitted effect of over 55% in size)
Procedure, shortened: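 Cells are seeded (2,000 NFkB-bla ME-180 per well), rested overnight, and dosed with DMSO-dissolved compounds for 5 hr at 37 C. Viability is then read by CellTiter-Glo luminescence after 30 min at room temperature.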

[4] = qHTS assay to identify small molecule agonists of the endoplasmic reticulum stress response signaling pathway (AID 1159516; active means well fitted activation curve with a large enough effect in the signal ratio in the repeat runs, not every such curve was filed as active; the % refers to the signal ratio)
Procedure, shortened: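 Cells are seeded at 1,500 per well and incubated overnight. Compounds in DMSO are added for 5 hr at 37 C, then beta-lactamase FRET substrate for 2 hr at room temperature, and fluorescence at 460 and 530 nm is measured.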

[5] = qHTS assay to identify small molecule agonists of the endoplasmic reticulum stress response signaling pathway - cell viability counter screen (AID 1159517; calls by dose curve;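 further: HeLa cells carrying an ER stress response element beta-lactamase reporter; series mostly up to about 61 µM; nearly all actives have a fitted effect of over 50% in size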)
Procedure, shortened: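 Cytotoxicity of test compounds toward ESRE-bla HeLa cells was assessed after 5 hr exposure. The luminescent CellTiter-Glo signal was measured 30 min after reagent addition.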

[6] = qHTS assay to identify small molecule antagonists of the retinoid-related orphan receptor gamma (ROR-gamma) signaling pathway - cell viability counter screen (AID 1159520); further: nearly all actives have a fitted effect of over 50% in size
Procedure, shortened: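 Tet-on ROR gamma CHO cells (1,000/well) were plated 4 hr, given compounds in DMSO for 2 hr at 37 C, then induced with 1 uM final doxycycline for 16 hr. Viability was read as ATP by CellTiter-Glo luminescence after 30 min.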

[7] = molecular target: Nuclear receptor ROR-gamma (Homo sapiens) (UniProt P51449); experiment: qHTS assay to identify small molecule antagonists of the retinoid-related orphan receptor gamma (ROR-gamma) signaling pathway (AID 1159521;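 further: CHO cells with doxycycline inducible ROR-gamma driving an RORE luciferase reporter; top concentration of the series differs between compounds; nearly all actives have a fitted effect of over 50% in size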)
Procedure, shortened: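 Test compounds were applied to Tet-on RORγ CHO cells 2 h ahead of doxycycline hyclate (1 uM final). Luciferase reporter activity was quantified by luminescence after 16 h at 37 C and 5% CO2.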

[8] = qHTS assay to identify small molecule agonists of the AP-1 signaling pathway - cell viability counter screen (AID 1159525; calls by dose curve; further: nearly all actives have a fitted effect of over 55% in size)
Procedure, shortened: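 Each titration point was normalised to DMSO and tetra n-octyl ammonium bromide controls. The read was Cell Titer Glo luminescence after 30 min at RT, following 5 h compound exposure of ME-180 AP-1-bla cells at 37 °C.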

[9] = qHTS assay to identify small molecule agonists of the AP-1 signaling pathway (AID 1159526; calls by dose curve)
[10] = molecular target: Retinoic acid receptor RXR-alpha (Homo sapiens) (UniProt P19793); experiment: qHTS assay to identify small molecule agonists of the RXR signaling pathway (AID 1159527; calls by dose curve; further: nearly all actives have a fitted effect of over 35% in size; further: potency means the concentration at half of the fitted maximal effect)
Chain of Retinoic acid receptor RXR-alpha (Homo sapiens) (P19793 whole entry, looked up): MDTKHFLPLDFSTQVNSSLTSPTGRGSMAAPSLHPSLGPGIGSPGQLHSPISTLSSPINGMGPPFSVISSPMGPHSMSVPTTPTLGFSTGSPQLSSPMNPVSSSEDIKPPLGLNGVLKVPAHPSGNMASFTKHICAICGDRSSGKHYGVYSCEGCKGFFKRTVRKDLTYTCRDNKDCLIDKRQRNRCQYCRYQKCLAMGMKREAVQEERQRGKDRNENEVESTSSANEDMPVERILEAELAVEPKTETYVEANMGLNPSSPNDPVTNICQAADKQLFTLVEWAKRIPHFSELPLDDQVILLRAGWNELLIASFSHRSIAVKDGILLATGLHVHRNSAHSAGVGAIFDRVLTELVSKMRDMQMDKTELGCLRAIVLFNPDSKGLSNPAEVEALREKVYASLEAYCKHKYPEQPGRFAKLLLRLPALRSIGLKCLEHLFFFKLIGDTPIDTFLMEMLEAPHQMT
Procedure, shortened: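 Using 9-cis retinoic acid as the reference agonist, chemicals were tested in HEK 293T cells […] for 16 hr; substrate loading lasted 2 hr at room temperature.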

[11] = qHTS assay to identify small molecule agonists of the RXR signaling pathway - cell viability counter screen (AID 1159529)
Procedure, shortened: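 Compounds dissolved in DMSO were pinned onto HEK 293T cells carrying a beta-lactamase reporter under RXR-alpha control and incubated 16 hr. Cytotoxicity was then quantified by CellTiter-Glo luminescence.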

[12] = qHTS assay to identify small molecule antagonists of the retinoic acid receptor (RAR) signaling pathway (AID 1159552; further: nearly all actives have a fitted effect of over 50% in size)
Procedure, shortened: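 Test chemicals and DMSO controls were pin-transferred onto C3RL4 cells a day after seeding; retinol (1 uM final) followed at once. Luminescent reporter output was quantified after 6 hr of co-incubation and 30 min with detection reagent.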

[13] = qHTS assay to identify small molecule agonists of the retinoic acid receptor (RAR) signaling pathway (AID 1159553)
Procedure, shortened: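 Seed C3RL4 reporter cells at 1,000 per well and incubate overnight at 37 C. Add compounds in DMSO, incubate 6 hr. Add luciferase reagent, wait 30 min at room temperature, read luminescence.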

[14] = qHTS assay to identify small molecule antagonists of the retinoid acid receptor (RAR) signaling pathway - cell viability counter screen (AID 1159551); further: nearly all actives have a fitted effect of over 35% in size
Procedure, shortened: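 Cells (C3RL4) are plated, incubated overnight, dosed with compound in DMSO, then given retinol at 1 uM final. After 6 h at 37 C, CellTiter-Glo is added and luminescence read following 30 min at room temperature.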

[15] = qHTS assay to identify small molecule antagonists of the estrogen related receptor (ERR) signaling pathway - cell viability counter screen (AID 1224818); further: series mostly up to about 46 µM
Procedure, shortened: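 ERR cells, 2,000/well; 6 h settle at 37 C/5% CO2; compound pin transfer (DMSO); 17.5 h at 37 C; CellTiter-Fluor, 30 min, fluorescence read.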

[16] = qHTS assay to identify small molecule antagonists of the estrogen related receptor signaling pathway with the pleiotropic PPARgamma coactivator (PGC) cell viability counter screen (AID 1224822;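 further: series mostly up to about 46 µM; viability read after 17.5 h compound exposure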)
Procedure, shortened: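 Multiplexed viability counter screen run in PGC/ERR cells treated with compounds for 17.5 h at 37 C; live-cell protease signal measured by CellTiter-Fluor fluorescence.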

[17] = qHTS assay to identify small molecule agonists of the estrogen related receptor (ERR) signaling pathway (AID 1224820)
Procedure, shortened: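 Following a 6 h settling period, 2,000 ERR cells per well receive DMSO-dissolved compounds by pin tool and incubate 18 h at 37 C; agonist activity is scored from One-Glo luminescence read 30 min post-addition.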

[18] = system: estrogen-related receptor alpha (ERRalpha) with PGC-1alpha coactivator, human; experiment: qHTS assay to identify small molecule antagonists of the estrogen related receptor signaling pathway with the pleiotropic PPARgamma coactivator (PGC) (AID 1224821; calls by dose curve)
Procedure, shortened: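 Screening used NTP's PGC/ERR cells, dosed via pin tool with compound in DMSO alongside positive and negative controls. After 18 h at 37 C, One-Glo reagent sat 30 min at room temperature before luminescence detection.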

[19] = qHTS assay to identify small molecule agonists of the estrogen related receptor signaling pathway with the pleiotropic PPARgamma coactivator (PGC) (AID 1224823)
Procedure, shortened: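 In this quantitative high-throughput screen, an 18 h, 37 C treatment of PGC/ERR cells with compounds in DMSO preceded a One-Glo luminescence read taken after 30 min at room temperature.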

Structure (SMILES)	Potency [1]	outcome [2]	outcome [3]	outcome [4]	Potency [5]	Potency [6]	Potency [7]	Potency [8]	outcome [9]	Potency [10]	Potency [11]	Potency [12]	Potency [13]	Potency [14]	outcome [15]	outcome [16]	outcome [17]	outcome [18]	outcome [19]
C[C@@H](N)[C@@H](O)c1ccccc1	inactive	inactive	inactive	inactive	inactive	inactive	inactive	inactive	inactive	inactive	inactive	inactive	inactive	–	–	–	–	–	–
C=CCN1CC[C@]23CCCC[C@H]2[C@H]1Cc1ccc(O)cc13	inactive	inactive	inactive	inactive	inactive	inactive	inactive	inactive	inactive	inactive	inactive	inactive	inactive	–	–	–	–	–	–
C=C(C)[C@H]1CN[C@H](C(=O)O)[C@H]1CC(=O)O	inactive	inactive	inactive	inactive	inactive	inactive	inactive	inactive	inactive	inactive	–	inactive	inactive	inactive	inactive	inactive	–	–	–
CNC(=O)Oc1cc(C)c(N(C)C)c(C)c1	inactive	inactive	inactive	inactive	inactive	inactive	inactive	inactive	inactive	43.7 µM (active)	inactive	inactive	inactive	–	–	–	–	–	–
Cn1c(CCCC(=O)O)nc2cc(N(CCCl)CCCl)ccc21	inactive	inactive	inactive	inactive	inactive	inactive	inactive	inactive	inactive	inactive	–	inactive	inactive	inactive	inactive	inactive	inactive	inactive	inactive
CON(C)C(=O)Nc1ccc(Br)cc1	inactive	inactive	inactive	inactive	inactive	inactive	inactive	inactive	inactive	inactive	–	inactive	–	inactive	–	–	–	–	–
COC(=O)c1ccc(CBr)cc1	inactive	inactive	inactive	inactive	inactive	inactive	inactive	inactive	inactive	inactive	–	inactive	–	–	–	–	–	–	–
CC(C)[N+](C)(CCC(C(N)=O)(c1ccccc1)c1ccccc1)C(C)C	inactive	inactive	inactive	inactive	inactive	inactive	inactive	inactive	inactive	–	inactive	inactive	inactive	inactive	–	–	–	–	–
CC(C)C(C)(N)C#N (centres undefined)	inactive	inactive	inactive	inactive	inactive	inactive	inactive	inactive	inactive	inactive	inactive	inactive	inactive	–	–	–	–	–	–
CCC(C)C(C)(COC(N)=O)COC(N)=O (centres undefined)	inactive	inactive	inactive	inactive	inactive	inactive	inactive	inactive	inactive	inactive	inactive	inactive	inactive	–	–	–	–	–	–
